Out of some 310,000 compounds screened, about 3,800 (1.2%) were called active.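 The calls were made as follows: active = ratio B-score over 3 SD below the library mean, with starting fluorescence within 5 SD of its mean; inactive = the rest, inconclusive results apart.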 This excerpt belongs to a sample that is enriched for actives.
biological target: Potassium channel subfamily K member 9 (Homo sapiens) (UniProt Q9NPC2); assay: blockers of human TASK-3 (KCNK9) channel – HEK293 cells, thallium flux, primary screen (AID 488922); details: HEK293 KCNK9, FluxOR thallium flux fluorescence, at 10 µM; active compounds read low;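 as to B-score: negative B-score means less thallium flux so channel inhibition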
Sequence (Q9NPC2 whole entry, looked up): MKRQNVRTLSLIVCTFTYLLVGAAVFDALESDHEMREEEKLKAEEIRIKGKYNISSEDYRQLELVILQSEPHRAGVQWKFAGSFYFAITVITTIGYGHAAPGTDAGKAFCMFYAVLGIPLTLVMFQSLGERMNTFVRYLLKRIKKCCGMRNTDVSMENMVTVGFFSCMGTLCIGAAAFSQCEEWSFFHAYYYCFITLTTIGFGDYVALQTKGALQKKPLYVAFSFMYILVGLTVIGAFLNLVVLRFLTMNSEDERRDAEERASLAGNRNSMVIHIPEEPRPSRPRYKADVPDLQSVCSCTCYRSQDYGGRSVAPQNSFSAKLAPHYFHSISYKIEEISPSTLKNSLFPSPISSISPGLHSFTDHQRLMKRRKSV

Structure (SMILES)	B-score
O=C(Cn1cc(C(=O)c2cccs2)c2ccccc21)NCc1cccs1	-13.5 (active)
Cc1ccc(Cl)cc1NC(=S)N(CCN(C)C)Cc1cccs1	inactive
O=C(NCc1ccco1)c1ccc(NS(=O)(=O)c2cccc([N+](=O)[O-])c2)cc1	-8.56 (active)
CCc1ccc(NC(=O)NC(C)c2ccc3c(c2)OCO3)cc1 (stereo unspecified)	inactive
Cc1ccc(C)c(OCCC(=O)OCC(=O)c2ccc3c(c2)NC(=O)CO3)c1	inactive
CC(=O)N1CCN(c2ccccc2NC(=S)NC(=O)c2cc3ccccc3o2)CC1	inactive
O=S(=O)(NC1CCCCC1N1CCCCC1)c1ccc(Cl)cc1 (stereo unspecified)	inactive
O=C(Nn1c(-c2ccc(Cl)cc2)nc2ccccc2c1=O)c1cccnc1Cl	inactive
Cc1ccccc1-n1cc(CNC(=O)CC2C(=O)NCCN2C/C=C/c2ccccc2)cn1 (stereo unspecified)	inactive
NC(=O)CC(NC(=O)Cc1ccc(Br)cc1)c1ccc(NC2CC3CCC2C3)c([N+](=O)[O-])c1 (stereo unspecified)	inactive
O=C(Cc1ccccc1)NCc1ccc(F)cc1	inactive
O=C(/C=C/Sc1ncn[nH]1)c1ccc(Cl)cc1	inactive
CCCC(=O)Nc1ccccc1N1CCN(C(=O)c2ccccc2)CC1	inactive
COc1cc(-c2nnc(Cn3cc(C(F)(F)F)ccc3=O)o2)cc(OC)c1OC	inactive
COCCNc1ncnc2c1nc1n2CCCC1	inactive
Oc1ccccc1CN1CCN(C(c2ccccc2)c2ccccc2)CC1	inactive
COc1ccc(Nc2ncnc3sc(C)cc23)cc1	inactive
CCC(C)(C)n1nnnc1C(c1ccccc1OC)N1CCSCC1 (stereo unspecified)	-7.08 (active)
COc1ccccc1Cn1c(CO)nc2ccccc21	inactive
O=C(CCl)NNc1nc(-c2ccccc2)c2cc(Cl)ccc2n1	inactive
CC1=CC(=C(C#N)c2nc3ccccc3s2)C=C(C)N1c1ccc(F)cc1F	inactive
COc1ccc(NC(=O)NN2CCN(C)CC2)c(OC)c1	inactive

Structure (SMILES)	B-score
CCOC(=O)C(=Cc1ccccc1OC)C(=O)OCC	inactive
COc1ccc(/C=C2\CCCC3C2=NN(C(=O)c2scnc2C)C3c2ccc(OC)cc2)cc1 (stereo unspecified)	inactive
Cc1ccc(S(=O)(=O)N2CCN(C(=O)c3ccc(-n4cncn4)c([N+](=O)[O-])c3)CC2)cc1	inactive
COc1ccc(C2CC(c3cccs3)=NN2c2nc(C)c(C(C)=O)s2)cc1OC (stereo unspecified)	inactive
CC(C)C(=O)Nc1cccc(NC(=S)NC(=O)C(c2ccccc2)c2ccccc2)c1	-14.9 (active)
CCOc1cc(C)c(Cl)cc1S(=O)(=O)n1nnc2ccccc21	inactive
CCCCn1c(=O)c(C(C)=O)c(O)c2ccccc21	inactive
CCC(C)n1c(-c2cc(OC)c(OC)c(OC)c2)nc2nc3ccccc3nc21 (stereo unspecified)	-15.1 (active)
CC(C)OCCCNC(=O)c1ccc(C2SCC(=O)N2Cc2ccco2)cc1 (stereo unspecified)	inactive
COc1ccc(-c2n[nH]c(C)c2-c2ccccc2OC)c(O)c1	inactive
CCOC(=O)CSc1nc2c(c(=O)n(C)c(=O)n2C)n1Cc1ccccc1F	inactive
COc1cc(Cl)c(C)cc1NC(=O)CSc1nnc(-c2ccco2)n1CC(C)C	-10 (active)
Cc1cccc(C(=O)Nc2ccccc2N2CCN(c3ccc(F)cc3)CC2)c1	-9.31 (active)
CC1CCCC(NC(=O)c2cccc(N3CCCC3=O)c2)C1C (stereo unspecified)	inactive
C=CCn1c(SCC(=O)c2c(N)n(C)c(=O)n(C)c2=O)nc2sc(CC)cc2c1=O	inactive
CN(Cc1ccccc1)C(=O)COC(=O)c1ccccc1Nc1ccccc1	inactive
Cc1ccc(C(=O)N(CC(=O)NC2CCCC2)c2ccc(F)cc2)s1	inactive
Cc1cc(=O)[nH]c(Nc2cccc(Br)c2)n1	inactive
O=C(c1ccc(Br)o1)N1CCN(CCOc2ccccc2)CC1	inactive
Cc1cc(C)n2nc(CNS(=O)(=O)c3c(F)c(F)c(F)c(F)c3F)nc2n1	inactive
Cc1ccc(-n2ncc3c(Nc4cccc(C(=O)O)c4)ncnc32)cc1	inactive
Cc1ccc(S(=O)(=O)N2CCC(C(=O)NCCC3=CCCCC3)CC2)cc1C	inactive

Structure (SMILES)	B-score
COc1ccc(N2CCN(C3CCCCC3NS(=O)(=O)c3ccccc3)CC2)cc1 (stereo unspecified)	inactive
O=C(C1CCN(C2CCN(Cc3ccc4cc(F)ccc4n3)CC2)CC1)N1CCCC1	inactive
CCCCCCCCCCOC(=O)Cn1c(COc2cccc(OC)c2)[n+](C)c2ccccc21	-17.1 (active)
CCCCn1c(N)c(N(CC(C)C)C(=O)c2ccc(Br)o2)c(=O)[nH]c1=O	inactive
COc1cc(NC(=S)NCCSc2ccc(C)cc2)cc(OC)c1	-9.28 (active)
Oc1ccccc1N1CCN(c2ncnc3sc(-c4ccccc4)cc23)CC1	inactive
CC1Cc2ccccc2N1C(=O)c1cc2sccc2n1Cc1ccccc1 (stereo unspecified)	inactive
O=C(COC(=O)c1ccccc1)Nc1ccccc1Sc1ccccc1	-9.75 (active)
CN(C)c1ccc(/C=N\S(=O)(=O)c2ccccc2)cc1	inactive
Cc1ccc(C(=O)N/C(=C\c2ccc(F)cc2)C(=O)NCCN2CCOCC2)cc1	inactive
Cc1nc2ccccc2c(=O)n1NC(=O)c1ccc(Cl)c([N+](=O)[O-])c1	inactive
COc1ccccc1/C=C/C(=O)NC1CC2CCC1C2 (stereo unspecified)	inactive
COc1cc(C(O)c2nc3ccccc3n2C)cc(OC)c1OC (stereo unspecified)	inactive
Cc1c(Cl)cccc1NC(=S)N(Cc1ccccc1)Cc1cccnc1	inactive
CCOCN(C(=O)Cn1c(C(C)O)nc2ccccc21)c1c(C)cccc1CC (stereo unspecified)	inactive
CCC(=O)Nc1nnc(S(=O)(=O)N2CCCc3ccccc32)s1	inactive
CCOc1ncccc1C(=O)NNC(=O)c1cccc(S(=O)(=O)Nc2ccccc2OC)c1	inactive
Cc1cc(NC(=O)/C=C/C(=O)N(CC(=O)NC2CCCC2)c2ccc(F)cc2)no1	inactive
COc1ccc(C2CC(c3cccs3)=NN2C(=O)CSc2nnc(N)s2)cc1OC (stereo unspecified)	inactive
CCOC(=O)CSC1=C(C#N)C(c2ccco2)C(C(=O)OCc2ccccc2)=C(C)N1 (stereo unspecified)	-7.3 (active)
CSc1cccc(NC(=S)N(C(C)C)C(C)c2ccccn2)c1 (stereo unspecified)	-17.5 (active)
C=CCOc1ccc(C(=O)Nc2ccccc2C(=O)N2CCCC2)cc1	inactive

Structure (SMILES)	B-score
O=C(O)CN1CCN(C(c2ccccc2)c2ccccc2)CC1	inactive
Cc1ccc(S(=O)(=O)N(CCCN(C)C)Cc2ccc3c(c2)OCO3)cc1	inactive
CN(C)S(=O)(=O)N1CCC(Oc2cccc(C(=O)NCCCC3CCCC3)c2)CC1	-14.3 (active)
CSc1ccc(/C=C/C(=O)NC23CC4CC(CC(C4)C2)C3)cc1	inactive
Cc1ccnc(SCCn2c(N(C)Cc3ccccc3)nc3c2c(=O)n(C)c(=O)n3C)n1	inactive
CC(C)c1c(C(=O)N/N=C/c2ccccc2C(=O)O)nnn1-c1nonc1N	inactive
COc1ccc(CN(C)C(=O)CC(c2ccccc2)c2ccccc2)cc1	inactive
CC(/C=N/NC(=O)c1ccncc1)=C\c1ccco1	inactive
COC(=O)c1ccc(C(NC(=O)OCc2ccccc2)/C(F)=C/[C@@H](C)C(=O)O)cc1 (stereo partly specified)	inactive
Cc1ccccc1NC(=O)Nc1ccccc1N1CCCCC1	inactive
COCc1cc(C(C)=O)ccc1OC	inactive
Cc1cc(SCc2c(F)cccc2Cl)nc(=O)[nH]1	inactive
O=C(COc1ccc2c3c(c(=O)oc2c1)CCCC3)NCC(O)c1ccccc1 (stereo unspecified)	inactive
COc1ccccc1NC(=O)CSc1nc2sc3c(c2c(=O)n1-c1ccccc1)CCN(C)C3	inactive
CCN(CC(=O)NCC(=O)Nc1cccc(C)c1C)Cc1ccccc1	inactive
Cc1ccccc1NC(=S)NNC(=O)c1cccc(Br)c1	inactive
Cc1ccccc1-c1nc(CS(=O)(=O)CC(=O)NC(C)c2ccccc2)c(C)o1 (stereo unspecified)	inactive
O=C(c1cccc(S(=O)(=O)N2CCCC2)c1)N(Cc1ccco1)C1CCS(=O)(=O)C1 (stereo unspecified)	inactive
COc1cc(C(=O)NCC2(c3ccccc3)CCCC2)ccc1OC(C)C	inactive
COC(=O)C1=C(Nc2ccc(OC)cc2)C=C(C)C(C(=O)OC)C1c1ccc(C)cc1 (stereo unspecified)	inactive
CN(Cc1c(F)cccc1Cl)S(=O)(=O)c1cccs1	inactive
Cc1c(C(=O)NCCCc2ccccc2)cccc1[N+](=O)[O-]	inactive

Structure (SMILES)	B-score
O=C(CSc1ccc(-c2ccco2)nn1)Nc1cccc(F)c1	inactive
CCOc1ccc(C(C)C)cc1S(=O)(=O)n1nc(C)cc1C	-10.1 (active)
CCCCCCCC1(C)NC(=O)N(CC(=O)Nc2cc(C)on2)C1=O (stereo unspecified)	inactive
CN(c1ccccc1)S(=O)(=O)c1cccc(C(=O)NNC(=O)c2ccncc2)c1	inactive
O=C(Nc1ccc(O)cc1)c1ccc(NC(=O)c2ccco2)cc1	inactive
CCCCC(=O)Nc1ccccc1N1CCN(c2ccc(F)cc2)CC1	-13.2 (active)
Cc1cc([N+](=O)[O-])ccc1NC1CCCC1	inactive
OC(COCCC12CC3CC(CC(C3)C1)C2)CN1CCCCC1 (stereo unspecified)	inactive
Cc1ccc(CN(C(=O)c2sc3ccccc3c2Cl)C2CCS(=O)(=O)C2)cc1 (stereo unspecified)	-7.41 (active)
CCOc1ccc(CN(Cc2ccco2)C(c2cccs2)c2nnnn2C(C)(C)C)cc1 (stereo unspecified)	-17 (active)
O=S(=O)(NCC1CCCO1)c1cnc(Cl)c(Cl)c1 (stereo unspecified)	inactive
CCOc1ccc(N(C)Cc2cc(=O)oc3ccc(OC)cc23)cc1	inactive
CCOC(=O)Cn1c(-c2cccnc2Cl)nc2ccccc21	inactive
O=C(/C=C/NNC(=O)c1cccc(Br)c1)c1ccccc1	-12.9 (active)
Fc1ccc(Cn2nnnc2C(c2cccs2)N2CCCCCC2)cc1 (stereo unspecified)	-13.1 (active)
COc1ccc(COC(=O)NC(C(=O)O)c2ccccc2)cc1 (stereo unspecified)	inactive
O=C(CC(NC(=O)c1ccccc1)c1ccccc1)Nc1ccc(F)c(F)c1 (stereo unspecified)	-10 (active)
CCCN1C(=O)C(Cc2nc3ccccc3c(=O)n2-c2ccccc2)c2cc(C)ccc21 (stereo unspecified)	-9.54 (active)

From PubChem BioAssay AID488922 (Johns Hopkins Ion Channel Center, 2010)
